In PubChem BioAssay (NCI) one finds growth data, which are given here for 33 compounds.

Molecules are shown by their SMILES. Compounds without any hit were thinned out: in the full panel of roughly 83,000, 20% have a hit.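 A percent growth of 40 corresponds to 60% growth inhibition; 0 means no net growth; -100 means all cells died. Active threshold: below 10.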 The source made the active and inactive calls.

The first experiment concerns CCRF-CEM leukemia. Briefly: NCI-60 one-dose screen, 48 h (100 = growth as untreated, 0 = no growth, -100 = all killed). The following applies: 10 µM.
For `CCCCCCCCc1ccc(OCCOCC[N+](C)(C)CC)cc1` (tested in a mixture with another compound), the growth is 28.7% (inactive).
The same measure, in the same setting: to `COc1cc2c(cc1OC)C(Cc1cc(OC)c(OC)cc1[N+](=O)[O-])=NCC2` belongs 88.3% (inactive); to `O=S(=O)(O)c1ccc2c(c1)Sc1cc(S(=O)(=O)O)ccc1O2`, 107% (inactive); to `Cc1ccc(S(=O)(=O)Nc2cccc(Cn3c(=O)[nH]c4ccc(Oc5ncccn5)cc4c3=O)c2)cc1`, 65.9% (inactive).
As for `COc1ccc(/C=C2\CCCC3=C2N=C2SC=NN2C3c2ccc(OC)c(OC)c2)cc1OC` (configuration not stated), the growth is 7.48% (active).
On the same count and under the same terms, to `COc1cc(CCNc2cnc3cc(N)cc(N)c3n2)cc(OC)c1` belongs -52.5% (active).
The same measure, in the same setting: then `Cc1ccc(C(=O)Nc2ccc(CN3CCN(C)CC3)c(C(F)(F)F)c2)cc1C#Cc1cnc(N)c2ccc(F)cc12`, with -58.7% (active).
The same measure, in the same setting: then `Cc1ccc(C(=O)Nc2ccc(CN3CCN(C)CC3)c(C(F)(F)F)c2)cc1C#Cc1cncc2ncccc12`, with -56.2% (active); and `O=C(Nc1ccc(-n2cc(-c3ccncc3)c(-c3ccc(Cl)c(O)c3)n2)cc1)c1cc(C(F)(F)F)cc(C(F)(F)F)c1`, with 72.9% (inactive); and `COc1ccc(C(=O)CN2C(=O)NC(c3ccccc3)(c3ccccc3)C2=O)cc1`, with 94.8% (inactive).
Take `COc1ccc(-c2nc(SCC(C)C)nc(Nc3ccccc3)c2C#N)cc1`: the growth was 64.6% (inactive).
Still for that read-out and setting: then `N#CCCCCCCCCCCC#N`, with 97.5% (inactive); and `CCOC(=O)c1ccc2n1CCCc1cnc(NC(C)=O)nc1-2`, with 93.9% (inactive).

The subject of another experiment is MOLT-4 leukemia. Described as above. The conditions noted are these: 10 µM unless noted.
As for `COc1ccccc1Cn1cc2c(c1)-c1oncc1CC2`, the growth was 25.6% (inactive).
On the same count and under the same terms, to `CC1=NN(c2cccc(Cl)c2)C(=O)/C1=C\c1cn(-c2nc(N3CCOCC3)nc(N3CCOCC3)n2)c2ccccc12` belongs 106% (inactive); to `NC(=O)c1c(Nc2ccccc2)nn2cc(-c3nc4ccccc4s3)c(N)nc12`, 93.3% (inactive).
Take `COc1cc(/C(=C2/O[C@@H]([C@H]3COC(C)(C)O3)[C@H]3OC(C)(C)O[C@@H]23)c2ccc3c(c2)OCO3)cc(OC)c1OC`: the growth was 106% (inactive).
On the same count and under the same terms, to `O=C(N/N=C/c1coc2ccccc2c1=O)c1cc2oc(-c3ccccc3)cc2[nH]1` belongs 55.9% (inactive); to `CCCCCCCCCC[N+](C)(C)C`, -0.229% (active).
In the case of `CCCCCCC(=O)C(C)C`, the growth was 96.6% (inactive).
Turning to `CCCC(=O)NNc1[nH]c(-c2ccc(OC)cc2)cc1C(=O)OCC`, the growth was 3.23% (active).
On to `O=C1c2cc([N+](=O)[O-])ccc2-c2cc(Cl)c(NC(=O)C(F)(F)F)cc21`, for which the growth is 94% (inactive).
Take `N=C(c1ccccc1)N(Cc1ccccc1)Cc1ccccc1`: the growth is 86.3% (inactive).
For the compound `CSCc1ncc(-c2ccc(C(F)(F)F)cc2)c(NC2CCCCCC2)n1`, the growth was 23% [25 µM] (inactive).
Same read-out and setting: then `O=C(Nc1cccc(Cn2c(=O)[nH]c3ccc(Oc4ncccn4)cc3c2=O)c1)c1ccc(Cl)cc1`, with 22.5% (inactive); and `CC[C@H](Nc1ncnc2nc[nH]c12)c1nc2cccc(NCc3ccc(C(=O)NO)o3)c2c(=O)n1-c1ccccc1`, with 97.8% (inactive); and `CCCCCCCCCC[N+](C)(C)N`, with 80.5% (inactive).
On the same count and under the same terms, to `C=C(C)C(C(=O)OCC)(C(=O)OCC)C(C)C` belongs 114% (inactive); to `COC1=CC(c2ccc[nH]2)=N/C1=C\c1[nH]c(C)c(C(=O)CCCCC(=O)NC(C)(C)C)c1C`, 21.2% (inactive).
Regarding `COc1ccc(NC(=O)/C=C(C)/C=C/C=C(C)/C=C/C2=C(C)CCCC2(C)C)cc1`, the growth is 76.1% (inactive).
For the compound `CCCCCCCCc1ccc(OCCOCC[N+](C)(C)CC)cc1` (tested in a mixture with another compound), the growth was 51.4% (inactive).
With `COc1cc2c(cc1OC)C(Cc1cc(OC)c(OC)cc1[N+](=O)[O-])=NCC2`, the growth is 92.4% (inactive).
Consider `O=C1CCNC1`, for which the growth is 98.8% (inactive).
Same read-out and setting: then `COc1ccc(-c2nnc(SCC(=O)Nc3ccc(C(=O)/C=C/c4cc(OC)c(OC)c(OC)c4)cc3)n2-c2ccccc2)cc1OC`, with 44.5% [100 µM] (inactive); and `O=S(=O)(O)c1ccc2c(c1)Sc1cc(S(=O)(=O)O)ccc1O2`, with 115% (inactive); and `Cc1ccc(S(=O)(=O)Nc2cccc(Cn3c(=O)[nH]c4ccc(Oc5ncccn5)cc4c3=O)c2)cc1`, with 64.5% (inactive).
Still for that read-out and setting: then `CCCCCCCCCCC(C[N+](C)(C)C/C=C/c1ccccc1)C(O)c1ccccc1` (configuration not stated), with -24.4% (active).
